# USP1 inh: blocks the human USP1/UAF1 deubiquitinase complex | O94782 | recombinant USP1/UAF1, Ub-Rhodamine cleavage fluorescence | Potency, µM (doses to about 57.1 µM), inactives show at the top dose activity change, negative = inhibition, hits mostly inhibitors | 390,000 tested, 0.23% active | AID 743255; active means well fitted inhibition curve with a large enough effect; inconclusive means small, poorly fitted or top-dose-only effect; inactive means no such curve, though single readings can be large or run the other way; further: potency means the concentration at half of the fitted maximal effect; on the % scale 0 is the no-effect control and ±100 the full control effect; nearly all actives have a fitted effect of over 60% in size
# Target sequence (O94782 whole entry, looked up): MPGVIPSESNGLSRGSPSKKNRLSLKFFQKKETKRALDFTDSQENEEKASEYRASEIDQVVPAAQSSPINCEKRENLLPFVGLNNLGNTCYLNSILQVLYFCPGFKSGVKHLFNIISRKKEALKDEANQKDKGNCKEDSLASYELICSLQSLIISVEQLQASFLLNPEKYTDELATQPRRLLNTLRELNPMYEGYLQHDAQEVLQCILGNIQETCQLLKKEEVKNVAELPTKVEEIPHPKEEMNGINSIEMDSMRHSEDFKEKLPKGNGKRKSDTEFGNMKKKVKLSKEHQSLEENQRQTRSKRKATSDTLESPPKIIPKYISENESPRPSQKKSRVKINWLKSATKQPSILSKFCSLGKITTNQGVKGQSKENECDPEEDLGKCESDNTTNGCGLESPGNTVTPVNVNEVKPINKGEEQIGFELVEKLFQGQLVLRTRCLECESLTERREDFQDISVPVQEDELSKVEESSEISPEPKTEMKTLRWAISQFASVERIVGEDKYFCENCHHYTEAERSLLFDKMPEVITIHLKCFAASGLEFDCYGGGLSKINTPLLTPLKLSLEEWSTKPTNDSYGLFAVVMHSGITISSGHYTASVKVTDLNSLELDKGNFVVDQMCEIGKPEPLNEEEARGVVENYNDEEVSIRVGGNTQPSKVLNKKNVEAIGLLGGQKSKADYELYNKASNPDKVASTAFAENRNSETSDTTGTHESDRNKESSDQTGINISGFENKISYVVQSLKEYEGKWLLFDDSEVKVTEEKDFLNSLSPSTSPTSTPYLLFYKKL
#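 USP1/UAF1 complex (1 nM) preincubated 15 min at room temperature with compound, then Ub-Rho substrate (150 nM final) added. Kinetic fluorescence at 480/540 nm over 6 reads at 60 s intervals; 50 mM HEPES pH 7.8, 0.5 mM EDTA, 0.1 mg/ml BSA, 1 mM TCEP, 0.01% Tween-20.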
# D1 potentiator: human D1 dopamine receptor positive modulation; P21728; HEK293 TREx D1 cells, calcium flux, dopamine EC20 potentiation; potentiation, % at 10 µM; 360,000 tested, 0.036% active; AID 504651; in the data active means potentiation above about 30%; further: 0% is about no effect
# TRHR ag: activates the human TRH receptor. P34981. AID 493084. activation, % at 2 µM. TRHR cells, calcium flux fluo-8, FDSS agonist mode. 360,000 tested, 0.18% active; further: 0% is about no effect
#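 Agonist-mode FDSS calcium read (Ex 480/Em 530, 1 s cycles) in 1536-well TRHR cells with fluo-8 dye, after 10-cycle baseline and 23 nL compound addition; TRH at EC20 (10 nM final) added afterwards for the enhancer phase.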
# TRHR PAM: allosteric enhancers of human TRH receptor; P34981; TRHR cells, fluo-8 calcium fluorescence, EC20 TRH enhancement; enhancement, % at 2 µM; 360,000 tested, 0.66% active; in the data active means enhancement above about 30%; further: 0% is about no effect
#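 Enhancer read-out: after compound pinning and an initial kinetic agonist-mode read, an EC20 of TRH (10 nM final) was injected and fluo-8 calcium signal (Ex 480/Em 530) followed at 1 s/cycle for 100 cycles in TRHR-expressing cells.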
# D1 agonist: agonists of human D1 dopamine receptor | 360,000 tested, 1% active | HEK293 T-REx D1 cells, calcium flux, agonist mode | activation, % at 2 µM | P21728; further: 0% is about no effect
#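 Inducible HEK293 T-REx D1 cells, force-coupled to calcium signalling, were plated at 4000 cells/well with tetracycline and held overnight at 30 C. After no-wash calcium dye loading, compound-evoked calcium rise over 180 s flagged agonists.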
# D1 antagonist: human D1 dopamine receptor antagonism. HEK293 TREx D1 cells, calcium flux, dopamine EC80; active compounds read low. P21728. activity change, negative = inhibition, % at 10 µM. 360,000 tested, 3.2% active; in the data active means activity change below about -30%; further: on the % scale 0 is the no-effect control and ±100 the full control effect
#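 Calcium flux readout: force-coupled, inducible Hek293 Trex D1 line, cells induced overnight at 30 C with tetracycline, dye-loaded 30–90 min at RT. Antagonism scored against EC80 dopamine challenge given 180 s after compound.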
# Active calls of the source: *; ? = inconclusive; · = no result shown. Compounds with a hit are over-represented: about 4.4% of the library has one in this group of screens. Unless noted, no stated cut-off is given here; in the data, active means activation above about 30%; inactive means the rest.
SMILES,USP1 inh,D1 potentiator,TRHR ag,TRHR PAM,D1 agonist,D1 antagonist
Cn1c(CSCc2ccc(Cl)cc2)nnc1SCC(=O)Nc1nccs1,1%,-9,-1,-6,19,-49*
CC(C)Oc1ccc(CNC(=O)Cc2ccc(NC(=O)N3CCSc4ncccc43)cc2)cc1,-6%,-2,1,0,6,5
CCOc1ccc(NC(=O)[C@H]2O[C@@H]3OC(C)(C)O[C@@H]3[C@H]3OC(C)(C)O[C@H]32)cc1,-4%,0,1,-2,0,-5
CN(c1ccccc1)S(=O)(=O)c1ccc(C(=O)Nc2nnc(-c3ccco3)o2)cc1,-12%,-2,-1,7,4,-32*
O=c1n(Cc2cccc(F)c2)c2ccccc2c2nc(-c3ccccc3)nn12,-12%,0,1,-1,0,-53*
Cc1ccc(CNC(=O)CSc2nnc(C)c3c(C)n(-c4ccccc4)nc23)cc1,7%,1,-1,-3,1,11
Cn1nnnc1SCC(=O)Nc1cccc([N+](=O)[O-])c1,-27%,-2,0,-2,0,8
O=C(/C=C/c1cccs1)Nc1ccncc1,0%,-3,-1,8,0,-2
COc1ccc(NS(=O)(=O)c2ccc(-c3cnc(C4CC4)o3)cc2)cc1OC,-18%,-7,0,-7,17,-31*
CCc1ccc(CN(C(=O)c2cc(=O)c3ccc(C)cc3o2)C2CCS(=O)(=O)C2)cc1 (configuration not stated),47%,-2,-1,3,-1,2
CS(=O)(=O)Nc1ccccc1C(=O)NCCSc1ccc(Cl)cc1,-22%,-7,-1,-2,16,-32*
CCOc1ccc(CCNC(=O)c2ccc(CSCc3ccccc3C)o2)cc1OCC,?,-3,3,-1,36*,-22
CC1CCN(S(=O)(=O)c2ccc(C(=O)N3CCOCC3)cc2)CC1,-19%,-6,0,-6,0,-35*
Fc1ccccc1-n1ncc2c1ncn1nc(COc3ccc(Cl)cc3)nc21,4%,5,0,2,3,-3
CC(=O)c1ccc(N2CCN(C(=O)Cc3ccccc3)CC2)c(F)c1,-15%,-11,2,-6,11,-22
Cc1ccc(C)c(-c2nc(Cn3c(=O)cc(-c4ccccc4)c4c(C)nn(C)c43)c(C)o2)c1,1%,-3,32*,3,3,14
COc1ccc(O)c(C(=O)c2cc(C#N)c(=O)n(-c3ccc(Cl)cc3)c2)c1,-24%,-1,11,-11,14,7
CCOC(=O)c1cccc(NC(=O)CC2C(=O)N(c3ccc(Cl)cc3)C(=O)N2C2CCCC2)c1 (configuration not stated),-6%,-2,-1,-6,13,-3
Cc1ccc(C2CCN(C(=O)Nc3ccc(Cl)cc3)C2)cc1 (configuration not stated),?,-7,0,3,5,-24
COc1ccc(NC(=O)c2cc3ccccc3o2)cn1,-9%,1,0,41*,-1,3
O=C(NCc1ccco1)c1sc(=S)n2c1[nH]c(=O)c1ccccc12,-24%,-8,8,2,49*,-28
COc1ccc(CCNc2ncnc3c2cnn3-c2ccc(C)c(Cl)c2)cc1,-7%,-4,1,0,3,-63*
CC(C)CC(NC(=O)c1ccc(Cl)cc1)C(=O)O (configuration not stated),-1%,-4,0,33*,4,2
COc1ccc(S(N)(=O)=O)cc1C(=O)OCCCOc1ccc(F)cc1,-19%,3,0,1,11,-34*
Oc1c(Cl)cc(Cl)cc1Sc1cc(Cl)cc(Cl)c1O,·,-5,1,-7,28,-56*
SMILES,USP1 inh,D1 potentiator,TRHR ag,TRHR PAM,D1 agonist,D1 antagonist
COc1ccc(S(=O)(=O)N2CCC(NC(=O)Nc3ccc(C)cc3)CC2)cc1,-12%,·,·,·,·,·
CCCc1ccc(OCc2ccc(C(=O)Nc3ccccc3C(=O)OC)o2)cc1,-18%,-2,1,3,17,-12
O=c1[nH]cnc2scc(C3COc4ccccc4O3)c12 (configuration not stated),-16%,-3,-1,2,47*,-18
Cc1nnc(NC(=O)CSc2nnc(Cc3cccn3C)n2-c2ccccc2)s1,-2%,-9,0,39*,3,10
CCOc1cc(CNCc2ccccc2)ccc1OCC(=O)NC1CCCCC1,-4%,-4,1,14,34*,-9
CC(=O)Nc1c(C)nn(-c2ccc([N+](=O)[O-])cc2)c1C,-5%,0,0,37*,1,-13
COc1ccccc1CNCC(=O)Nc1ccc(N2CCOCC2)cc1,?,4,1,1,3,2
CCOc1ccc(-c2nnc3ccc(SC(C)C)nn23)cc1,5%,-3,-1,6,2,-42*
COC(=O)c1ccc(OS(=O)(=O)c2ccc(NC(C)=O)cc2)cc1,-3%,-8,1,-4,21,-35*
Cc1ccc(NC(=O)Cc2ccc(-n3c(C)nc4cccnc43)cc2)cc1C,?,-1,0,5,0,1
Cc1cc(C)c(OCCN(C)C)c(Cl)c1,-6%,0,0,-4,0,-38*
CC(C)C(=O)NNC(=O)c1csc(-c2cccs2)n1,?,-2,-1,32*,1,2
CCCc1nc2c(=O)n(C)c(=O)nc-2n(C)n1,0.1µM*,0,0,0,4,5
CCC1CCCCN1C(=S)Nc1ccc(OC(F)F)cc1 (configuration not stated),-18%,0,1,0,19,-43*
Cc1cccc2sc(N(Cc3cccnc3)C(=O)C3CCCCC3)nc12,-13%,0,0,-2,4,·
COc1ccc(C(=O)NCc2cnn(C)c2)cc1OC1CCN(C(C)C)CC1,-29%,-6,2,-6,1,-2
C#CCOCCOCCOCCNc1nc(N2CCN(C(=O)[C@H](CCCCN)n3cc([C@@H](N)C(C)CC)nn3)CC2)nc(N2CCN(C(=O)[C@H](Cc3cc4ccccc4[nH]3)n3cc([C@@H](N)CC(C)C)nn3)CC2)n1 (some centres not stated),?,5,1,2,-4,2
Nc1cccc2c1C(=O)N(C(=O)/C=C/c1cccc(F)c1)C2=O,-22%,1,0,31*,-1,-10
O=C(Nc1ccc2snnc2c1)Nc1cccc2ccccc12,-1%,-7,2,-1,19,-29
CC(c1ccccc1)C(CC(=O)O)C(=O)NC1CCCCC1 (configuration not stated),-14%,-4,-1,-3,1,-31*
O=C(COC(=O)C1CC(O)CN1S(=O)(=O)c1ccccc1[N+](=O)[O-])c1ccc[nH]1 (configuration not stated),-7%,-2,0,0,3,0

# Bioassay records as filed in PubChem.
